The panel holds about 83,000 compounds, 20% with a hit somewhere; the sample as a whole holds those more often.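 Values shown are percent growth following 48 h exposure of cells in 96-well plates to a single concentration of compound; below 10 was considered active.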 Unmarked numbers belong to inactive results. The source made the active and inactive calls.
System: BT-549 breast
Assay: NCI-60 one-dose screen, 48 h (100 = growth as untreated, 0 = no growth, -100 = all killed)
Conditions: 10 µM unless noted

Row | SMILES | growth
1 | CO/C=C/C(=O)c1cc2cnc3c(=N)cc(NC(=O)C(C)C)c([nH]1)c23 | -58.9% (active)
2 | Cc1cc2c(-c3nc4ccccn4c3Nc3cccc4ccccc34)c(O)c(O)cc2c(O)c1-c1c(C)cc2c(-c3nc4ccccn4c3Nc3cccc4ccccc34)c(O)c(O)cc2c1O | 27.9%
3 | Cc1cc(N2CCOCC2)nc(N(CCNc2ccnc3cc(Cl)ccc23)Cc2cccs2)n1 | -16.3% (active)
4 | CCCCCCCC(=O)SCC/C=C/[C@@H]1CC(=O)NCc2cc(ccn2)C2=N[C@@](C)(CS2)C(=O)N[C@@H](C(C)C)C(=O)O1 | 36.4%
5 | Cc1sc2c(c1C)c(=O)nc1c(-c3nc4ccccc4s3)n[nH]n12 | 101%
6 | CC(C)(C)CC(C)(C)Nc1c(-c2c(O)c3ccccc3oc2=O)nc2c(Cl)cc(C(F)(F)F)cn12 | 78.7%
7 | CCOc1cccc(/C=N/NC(=O)c2ccccc2Nc2ccnc(C(F)(F)F)c2)c1O | 26.4%
8 | Cc1cc2c(-c3nc4ccccn4c3NC3CCCCC3)c(O)c(O)cc2c(O)c1-c1c(C)cc2c(-c3nc4ccccn4c3NC3CCCCC3)c(O)c(O)cc2c1O | 30.1%
9 | C=CCC(=O)N[C@H](/C=C/C(=O)O)Cc1ccc(-c2cc(Cl)cc(Cl)c2)cc1 | 92%
10 | CN1CCN(c2nc(NCCNc3ccnc4cc(Cl)ccc34)c3ccccc3n2)CC1 | 28.3%
11 | C[C@@H](C[C@H](CCO)c1cc(C(F)(F)F)cc(C(F)(F)F)c1)c1ccc2ccccc2c1 | 102%
12 | C=C1C(=O)O[C@H]2[C@H]1CC/C(Cn1cc(-c3cc(C)c(C)cc3C)nn1)=C\CC[C@@]1(C)O[C@@H]21 | -66.1% (active)
13 | COc1ccc2c(CCCc3ccc(Cl)cc3Cl)c3[n+](cc2c1OC)CCc1cc2c(cc1-3)OCO2 | -28% (active)
14 | CCN1CCN(c2cc(C)nc(N(CCCNc3ccnc4cc(Cl)ccc34)Cc3ccc4c(c3)OCO4)n2)CC1 | -42.6% (active)
15 | O=C1CC(c2ccc(Cl)cc2)c2ncn(-c3cccc(Cl)c3)c2N1 (centres undefined) | 52.5%
16 | Cc1ccccc1Nc1nc2nonc2nc1Nc1cccc(C)c1C | 51.7%
17 | Fc1ccc(NCc2cn(-c3ccccc3)nc2-c2ccc(OCc3ccccc3)cc2)cc1Cl | 89.6%
18 | CCCCCCCC(=O)SCC/C=C/[C@@H]1CC(=O)NCc2cccc(n2)C2=N[C@@](C)(CS2)C(=O)N[C@@H](C(C)C)C(=O)O1 | 32%
19 | COC(=O)C1CCc2sc3ncnc(Nc4cn[nH]c4C(=O)Nc4ccc(CN5CCN(C)CC5)cc4)c3c21 (centres undefined) | -0.677% (active)
20 | C=CC(=O)N(C)[C@H]1C[C@H]2OC(C)(C1OC)n1c3ccccc3c3c4c(c5c6ccccc6n2c5c31)C(=O)NC4 (some centres undefined) | -70.4% (active)

Row | SMILES | growth
21 | Cc1cc(N(CCNc2ccnc3cc(Cl)ccc23)Cc2ccc3c(c2)OCO3)nc(N2CCN(C)CC2)n1 | 21.6%
22 | CN1CCN(CCCOc2cccc3nc(Nc4ccc(Cl)c(C(F)(F)F)c4)ccc23)CC1 | 59.1%
23 | Nc1c2c(c(O)c3c1=C(CO)C=N3)=NCCS2 | -95.9% (active)
24 | Cc1cc(O)c2c(c1)C1OC(=O)CCCCCN1C1=C2C(=O)c2cccc(OC3CC(O)C(O)C(C)O3)c2C1=O (centres undefined) | 83.6%
25 | CC1(C=O)NC(=O)NC1=O (centres undefined) | 91.4%
26 | COc1ccc(Nc2ncccc2NC(=O)c2cn(Cc3cccc(Oc4ccccc4)c3)nn2)cc1 | 93.6%
27 | OCCNC(=S)Nc1ccc(-c2nc(N3C[C@H]4CC[C@@H](C3)O4)c3cccn3n2)cc1 | -8.04% (active)
28 | O=C(c1ccccc1)C(c1ccccc1)N1CCOCC1 (centres undefined) | 110%
29 | NN1C(=O)CSC1=S | 93.5%
30 | CC12O[C@H](C[C@@H](OC(=O)CCC(=O)O)[C@H]1O)n1c3ccccc3c3c4c(c5c6ccccc6n2c5c31)C(=O)NC4=O | -1.04% (active)
31 | C=C1[C@@H](O)C[C@H]2C(C)(C)C[C@H](Cl)C[C@]2(C)[C@H]1C[C@H](O)[C@H]1CC(=O)NC1=O | -24.1% (active)
32 | COC(=O)[C@H](Cc1ccccc1)NC(=O)[C@@H](OC)[C@@H]1Cc2cc3cc(OC4CC(OC5CC(O)C(O)C(C)O5)C(O)C(C)O4)c(C)c(O)c3c(O)c2C(=O)[C@H]1OC1CC(OC2CC(OC3CC(C)(O)C(O)C(C)O3)C(O)C(C)O2)C(O)C(C)O1 (some centres undefined) | -62.4% (active)
33 | CCOC(=O)C1=C(C)N=C2Sc3cccc(OC)c3N2[C@H]1c1ccccn1 | 101%
34 | CNC(=O)c1cc(Oc2cccc3nc(Nc4ccc(Oc5ccccc5)cc4)ccc23)ccn1 | 57.2%
35 | COc1ccc(-c2nc(N)ncc2Oc2ccccc2OC)c(O)c1 | 36%
36 | CSc1nc2ncncc2[nH]1 | 110%
37 | Nc1c2c(c(O)c3c1=C(CO)C=N3)=NCCS2=O (centres undefined) | -74.4% (active)
38 | CC(C)=CCc1cc2c(cc1O)C1=C(C(=O)C3=C(NCCS3(=O)=O)C1=O)C(C=C(C)C)O2 (centres undefined) | 40.3%
39 | CC/C=C\C[C@H]1C/C=C2/C(=O)C=C[C@@H]2C/C=C\CCCC(=O)O1 | -20.4% (active)

From PubChem BioAssay (NCI)
